In the supplement of paper PMC4022240:
± gives the standard deviation.

Experiments:
Test in all cases: peptide microarray binding signal (635 nm), min-max normalized on array (fraction of array maximum); higher = stronger binding
[1] = biological target: T1, HaloTag-ATRX ADD domain (163-292)
T1 chain: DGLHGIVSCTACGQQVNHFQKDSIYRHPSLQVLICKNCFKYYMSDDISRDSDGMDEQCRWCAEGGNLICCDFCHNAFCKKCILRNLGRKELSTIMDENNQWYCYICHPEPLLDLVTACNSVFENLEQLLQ
Procedure, shortened: (§1)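 An Axon GenePix 4000B scanned the arrays at 635 nm for signal and at 532 nm to catch misprints. Those arrays held histone 13-mer peptide–cellulose conjugates printed in triplicate on nitrocellulose with a Cy3 tracer, blocked overnight at 4°C and probed for 1 h at 4°C with biotin-labelled HaloTag reader fusions (10 nM to 1 μM) plus streptavidin-Alexa Fluor 647 or with rabbit histone antibodies (1:10,000 to 1:2,000) plus anti-rabbit Alexa 647. Each binding signal is a triplicate-spot mean intensity, scaled min-max within its library.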

[2] = biological target: HaloTag-ING2 PHD (mouse Ing2 200-280)
Procedure, shortened: as §1

[3] = biological target: anti-H3K4me3 antibody ab8580
Procedure, shortened: as §1

[4] = biological target: anti-H3K9me3 antibody ab8898
Procedure, shortened: as §1

[5] = peptide region: H4 38-50, peptide modifications: H4K44me2, binder concentration: 1:2,000 dilution
[6] = peptide region: H4 38-50, peptide modifications: H4K44me2, binder concentration: 1:10,000 dilution
[7] = peptide region: H4 53-65, peptide modifications: H4K59ac, binder concentration: 1:2,000 dilution
[8] = peptide region: H4 53-65, peptide modifications: H4K59ac, binder concentration: 1:10,000 dilution
[9] = peptide region: H4 38-50, peptide modifications: H4K44me2 H4R45me1, binder concentration: 1:2,000 dilution
[10] = peptide region: H4 38-50, peptide modifications: H4K44me2 H4R45cit, binder concentration: 1:2,000 dilution
[11] = peptide region: H4 38-50, peptide modifications: H4K44me2 H4R45cit, binder concentration: 1:10,000 dilution
[12] = peptide region: H4 38-50, peptide modifications: H4K44me3 H4R45me2s, binder concentration: 1:2,000 dilution
[13] = peptide region: H4 38-50, peptide modifications: H4K44me3 H4R45me2s, binder concentration: 1:10,000 dilution
[14] = peptide region: H4 38-50, peptide modifications: H4R45me2s, binder concentration: 1:2,000 dilution
[15] = peptide region: H4 38-50, peptide modifications: H4R45me2s, binder concentration: 1:10,000 dilution
[16] = peptide region: H4 38-50, peptide modifications: H4K44me3 H4R45me2a, binder concentration: 1:2,000 dilution
[17] = peptide region: H4 38-50, peptide modifications: H4K44me3 H4R45me2a, binder concentration: 1:10,000 dilution
[18] = peptide region: H4 38-50, peptide modifications: H4K44me1 H4R45me2s, binder concentration: 1:2,000 dilution
[19] = peptide region: H4 38-50, peptide modifications: H4K44me1 H4R45me2s, binder concentration: 1:10,000 dilution
[20] = peptide region: H4 38-50, peptide modifications: H4K44me3 H4R45me1, binder concentration: 1:2,000 dilution
[21] = peptide region: H4 38-50, peptide modifications: H4K44me3 H4R45me1, binder concentration: 1:10,000 dilution
[22] = peptide region: H4 38-50, peptide modifications: H4K44me2 H4R45me2s, binder concentration: 1:2,000 dilution
[23] = peptide region: H4 38-50, peptide modifications: H4K44me2 H4R45me2s, binder concentration: 1:10,000 dilution

## ARRGGVKRISGLI [H4 38-50 A R R G G V Kme2 R I S G L I]
[1]; peptide region: H4 38-50, peptide modifications: H4K44me2, binder concentration: 50 nM
  peptide microarray binding signal: 0.0141 ± 0.0019
[1]; peptide region: H4 38-50, peptide modifications: H4K44me2, binder concentration: 500 nM
  peptide microarray binding signal: 0.0244 ± 0.00095
[2]; peptide region: H4 38-50, peptide modifications: H4K44me2, binder concentration: 10 nM
  peptide microarray binding signal: 0.0118 ± 0.00032
[2]; peptide region: H4 38-50, peptide modifications: H4K44me2, binder concentration: 100 nM
  peptide microarray binding signal: 0.0304 ± 0.0032
[3]; [5]
  peptide microarray binding signal: 0.00204 ± 0.00018
[3]; [6]
  peptide microarray binding signal: 0.00359 ± 0.00012
[4]; [5]
  peptide microarray binding signal: 0.00169 ± 3e-05
[4]; [6]
  peptide microarray binding signal: 0.00231 ± 5.5e-05

## ETRGVLKVFLENV [H4 53-65 E T R G V L Kac V F L E N V]
[1]; peptide region: H4 53-65, peptide modifications: H4K59ac, binder concentration: 50 nM
  peptide microarray binding signal: 0.00241 ± 3.2e-05
[1]; peptide region: H4 53-65, peptide modifications: H4K59ac, binder concentration: 500 nM
  peptide microarray binding signal: 0.00333 ± 0.00022
[2]; peptide region: H4 53-65, peptide modifications: H4K59ac, binder concentration: 10 nM
  peptide microarray binding signal: 0.00997 ± 0.0024
[2]; peptide region: H4 53-65, peptide modifications: H4K59ac, binder concentration: 100 nM
  peptide microarray binding signal: 0.00425 ± 0.00013
[3]; [7]
  peptide microarray binding signal: 0.00104 ± 4.9e-05
[3]; [8]
  peptide microarray binding signal: 0.00143 ± 4.8e-05
[4]; [7]
  peptide microarray binding signal: 0.000529 ± 1.3e-05
[4]; [8]
  peptide microarray binding signal: 0.00104 ± 2.1e-05

## ARRGGVKRISGLI [H4 38-50 A R R G G V Kme2 Rme I S G L I]
[1]; peptide region: H4 38-50, peptide modifications: H4K44me2 H4R45me1, binder concentration: 500 nM
  peptide microarray binding signal: 0.00233 ± 8.5e-05
[2]; peptide region: H4 38-50, peptide modifications: H4K44me2 H4R45me1, binder concentration: 100 nM
  peptide microarray binding signal: 0.00361 ± 0.00019
[3]; [9]
  peptide microarray binding signal: 0.000491 ± 1.3e-05
[4]; [9]
  peptide microarray binding signal: 0.000347 ± 9.2e-06

## ARRGGVKRISGLI [H4 38-50 A R R G G V Kme2 Rcit I S G L I]
[1]; peptide region: H4 38-50, peptide modifications: H4K44me2 H4R45cit, binder concentration: 50 nM
  peptide microarray binding signal: 0.00389 ± 6.7e-05
[1]; peptide region: H4 38-50, peptide modifications: H4K44me2 H4R45cit, binder concentration: 500 nM
  peptide microarray binding signal: 0.00743
[2]; peptide region: H4 38-50, peptide modifications: H4K44me2 H4R45cit, binder concentration: 10 nM
  peptide microarray binding signal: 0.007102 ± 3.2e-05
[2]; peptide region: H4 38-50, peptide modifications: H4K44me2 H4R45cit, binder concentration: 100 nM
  peptide microarray binding signal: 0.0109 ± 0.00033
[3]; [10]
  peptide microarray binding signal: 0.00136 ± 0.00012
[3]; [11]
  peptide microarray binding signal: 0.00177 ± 2.9e-05
[4]; [10]
  peptide microarray binding signal: 0.00104 ± 2.9e-05
[4]; [11]
  peptide microarray binding signal: 0.0011 ± 2.9e-05

## ARRGGVKRISGLI [H4 38-50 A R R G G V Kme3 Rme2s I S G L I]
[1]; peptide region: H4 38-50, peptide modifications: H4K44me3 H4R45me2s, binder concentration: 50 nM
  peptide microarray binding signal: 0.00533 ± 8.8e-05
[1]; peptide region: H4 38-50, peptide modifications: H4K44me3 H4R45me2s, binder concentration: 500 nM
  peptide microarray binding signal: 0.0131 ± 0.0006
[2]; peptide region: H4 38-50, peptide modifications: H4K44me3 H4R45me2s, binder concentration: 10 nM
  peptide microarray binding signal: 0.0355 ± 0.0027
[2]; peptide region: H4 38-50, peptide modifications: H4K44me3 H4R45me2s, binder concentration: 100 nM
  peptide microarray binding signal: 0.0541 ± 0.0061
[3]; [12]
  peptide microarray binding signal: 0.0265 ± 0.0032
[3]; [13]
  peptide microarray binding signal: 0.0193 ± 0.0017
[4]; [12]
  peptide microarray binding signal: 0.0291 ± 0.0028
[4]; [13]
  peptide microarray binding signal: 0.0206 ± 0.0014

## ARRGGVKRISGLI [H4 38-50 A R R G G V K Rme2s I S G L I]
[1]; peptide region: H4 38-50, peptide modifications: H4R45me2s, binder concentration: 50 nM
  peptide microarray binding signal: 0.0042 ± 0.00012
[1]; peptide region: H4 38-50, peptide modifications: H4R45me2s, binder concentration: 500 nM
  peptide microarray binding signal: 0.00971 ± 0.0016
[2]; peptide region: H4 38-50, peptide modifications: H4R45me2s, binder concentration: 10 nM
  peptide microarray binding signal: 0.0212 ± 0.0027
[2]; peptide region: H4 38-50, peptide modifications: H4R45me2s, binder concentration: 100 nM
  peptide microarray binding signal: 0.0349 ± 0.0095
[3]; [14]
  peptide microarray binding signal: 0.00542 ± 0.0019
[3]; [15]
  peptide microarray binding signal: 0.00702 ± 0.0012
[4]; [14]
  peptide microarray binding signal: 0.00222 ± 0.0001
[4]; [15]
  peptide microarray binding signal: 0.00173 ± 4.4e-05

## ARRGGVKRISGLI [H4 38-50 A R R G G V Kme3 Rme2a I S G L I]
[1]; peptide region: H4 38-50, peptide modifications: H4K44me3 H4R45me2a, binder concentration: 50 nM
  peptide microarray binding signal: 0.00524 ± 0.00017
[1]; peptide region: H4 38-50, peptide modifications: H4K44me3 H4R45me2a, binder concentration: 500 nM
  peptide microarray binding signal: 0.00852 ± 0.00069
[2]; peptide region: H4 38-50, peptide modifications: H4K44me3 H4R45me2a, binder concentration: 10 nM
  peptide microarray binding signal: 0.0304 ± 0.0024
[2]; peptide region: H4 38-50, peptide modifications: H4K44me3 H4R45me2a, binder concentration: 100 nM
  peptide microarray binding signal: 0.0612 ± 0.0075
[3]; [16]
  peptide microarray binding signal: 0.0239 ± 0.0068
[3]; [17]
  peptide microarray binding signal: 0.016 ± 0.00029
[4]; [16]
  peptide microarray binding signal: 0.0197 ± 0.0016
[4]; [17]
  peptide microarray binding signal: 0.009686 ± 5.3e-05

## ARRGGVKRISGLI [H4 38-50 A R R G G V Kme Rme2s I S G L I]
[1]; peptide region: H4 38-50, peptide modifications: H4K44me1 H4R45me2s, binder concentration: 50 nM
  peptide microarray binding signal: 0.006019 ± 2.1e-05
[1]; peptide region: H4 38-50, peptide modifications: H4K44me1 H4R45me2s, binder concentration: 500 nM
  peptide microarray binding signal: 0.00619 ± 0.00016
[2]; peptide region: H4 38-50, peptide modifications: H4K44me1 H4R45me2s, binder concentration: 10 nM
  peptide microarray binding signal: 0.0119 ± 0.00057
[2]; peptide region: H4 38-50, peptide modifications: H4K44me1 H4R45me2s, binder concentration: 100 nM
  peptide microarray binding signal: 0.0102 ± 0.0013
[3]; [18]
  peptide microarray binding signal: 0.00185 ± 0.00022
[3]; [19]
  peptide microarray binding signal: 0.00451 ± 0.00035
[4]; [18]
  peptide microarray binding signal: 0.00219 ± 0.00017
[4]; [19]
  peptide microarray binding signal: 0.0034 ± 0.00013

## ARRGGVKRISGLI [H4 38-50 A R R G G V Kme3 Rme I S G L I]
[1]; peptide region: H4 38-50, peptide modifications: H4K44me3 H4R45me1, binder concentration: 50 nM
  peptide microarray binding signal: 0.002821 ± 2.4e-05
[1]; peptide region: H4 38-50, peptide modifications: H4K44me3 H4R45me1, binder concentration: 500 nM
  peptide microarray binding signal: 0.00524 ± 8.9e-05
[2]; peptide region: H4 38-50, peptide modifications: H4K44me3 H4R45me1, binder concentration: 10 nM
  peptide microarray binding signal: 0.0104 ± 0.0012
[2]; peptide region: H4 38-50, peptide modifications: H4K44me3 H4R45me1, binder concentration: 100 nM
  peptide microarray binding signal: 0.0257 ± 0.006
[3]; [20]
  peptide microarray binding signal: 0.00143 ± 5.5e-05
[3]; [21]
  peptide microarray binding signal: 0.001655 ± 1.6e-05
[4]; [20]
  peptide microarray binding signal: 0.000951
[4]; [21]
  peptide microarray binding signal: 0.000865 ± 9e-06

## ARRGGVKRISGLI [H4 38-50 A R R G G V Kme2 Rme2s I S G L I]
[1]; peptide region: H4 38-50, peptide modifications: H4K44me2 H4R45me2s, binder concentration: 50 nM
  peptide microarray binding signal: 0.00586 ± 0.00025
[1]; peptide region: H4 38-50, peptide modifications: H4K44me2 H4R45me2s, binder concentration: 500 nM
  peptide microarray binding signal: 0.0125 ± 0.00027
[2]; peptide region: H4 38-50, peptide modifications: H4K44me2 H4R45me2s, binder concentration: 10 nM
  peptide microarray binding signal: 0.0175 ± 0.00042
[2]; peptide region: H4 38-50, peptide modifications: H4K44me2 H4R45me2s, binder concentration: 100 nM
  peptide microarray binding signal: 0.0397 ± 0.019
[3]; [22]
  peptide microarray binding signal: 0.00361 ± 0.00025
[3]; [23]
  peptide microarray binding signal: 0.00611 ± 0.00033
[4]; [22]
  peptide microarray binding signal: 0.0037 ± 0.00027
[4]; [23]
  peptide microarray binding signal: 0.00484 ± 0.00089
